# Assay results as given in PubChem BioAssay.
# The source made the active and inactive calls. How the calls were made is not given here.
# Tested on: Aerobactin synthetase IucA (Klebsiella pneumoniae, hypervirulent)
# Assay: biochemical IucA inhibition screen of LOPAC library by absorbance (AID 1346212);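 further: 100% = no compound wells and 0% = no enzyme wells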
# Details: IucA enzyme assay, absorbance (OD) readout; active compounds read low;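 tested at 8 µM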
row,Structure (SMILES),remaining activity
1,COc1ccc(C(=O)NCc2cccnc2)cc1C(=O)NCc1cccnc1,103% (inactive)
2,c1ccc2nc(C3=NCCN3)ccc2c1,121% (inactive)
3,N#C/C(=C\c1ccc(O)c(O)c1)C(=O)Nc1ccccc1,103% (inactive)
4,O=c1[nH]c2cc(C(F)(F)F)ccc2n1-c1cc(C(F)(F)F)ccc1O,112% (inactive)
5,CC1=C(CC(=O)O)c2cc(F)ccc2/C1=C\c1ccc(S(C)(=O)=O)cc1,93.6% (inactive)
6,CN(C)S(=O)(=O)c1ccc2c(c1)/C(=C/c1cc3c([nH]1)CCCC3)C(=O)N2,121% (inactive)
7,CN1C2CCC1CC(OC(=O)c1c[nH]c3ccccc13)C2 (stereo not given),97.7% (inactive)
8,COc1cc2c(cc1C(F)(F)F)N(C(=O)Nc1cc(F)cc(-c3cccnc3)c1)CC2,120% (inactive)
9,Cc1nc(N=Nc2ccc(C(=O)O)cc2)c(COP(=O)(O)O)c(C=O)c1O,110% (inactive)
10,N#Cc1cc([N+](=O)[O-])c2sc(C(N)=O)[n+]([O-])c2c1,106% (inactive)
11,N=S(=O)(O)Cc1noc2ccccc12,121% (inactive)
12,C[C@]12CCC(=O)C=C1CC[C@@H]1[C@@H]2C(=O)C[C@@]2(C)[C@H]1CC[C@]2(O)C(=O)CO,105% (inactive)
13,COc1cccc(OC)c1OCCNCC1COc2ccccc2O1 (stereo not given),105% (inactive)
14,N#Cc1cc2nc(O)c(O)nc2cc1[N+](=O)[O-],86.8% (inactive)
15,CC(=O)c1ccc(S(=O)(=O)NC(=O)NC2CCCCC2)cc1,127% (inactive)
16,O=C1O/C(=C/Br)CCC1c1cccc2ccccc12 (stereo not given),112% (inactive)
17,CNCCCC1c2ccccc2C=Cc2ccccc21,101% (inactive)
18,O=c1c(O)c(-c2cc(O)c(O)c(O)c2)oc2cc(O)cc(O)c12,115% (inactive)
19,CC(C)[C@H]1c2ccc(F)cc2CC[C@@]1(CCN(C)CCCc1nc2ccccc2[nH]1)OC(=O)C1CC1,118% (inactive)
20,O=C(O)C1CCNCC1,111% (inactive)

row,Structure (SMILES),remaining activity
1,CN1CC[C@]2(CCN3CCc4c(oc5ccccc45)[C@@H]3C2)N(C)C1=O,109% (inactive)
2,CC(C)(C)c1ccc(C(O)CCCN2CCC(C(O)(c3ccccc3)c3ccccc3)CC2)cc1 (stereo not given),101% (inactive)
3,Brc1ccc([C@H]2CN3CCSC3=N2)cc1,105% (inactive)
4,CCN(CC)CCOC(=O)c1cc(Cl)c(N)cc1OC,103% (inactive)
5,O=C(NCCO)c1ccc2c(c1)nc(Nc1cccc(Cl)c1)c1ccncc12,90% (inactive)
6,O=C(OCCN1CCOCC1)C1(c2ccccc2)CCCCC1,123% (inactive)
7,O=C(O)/C=C/c1cnc[nH]1,101% (inactive)
8,CNC(=O)c1cc2c(cn1)[nH]c1ccccc12,97.3% (inactive)
9,Brc1c(Br)c(Br)c2n[nH]nc2c1Br,120% (inactive)
10,Nc1nc2c(ncn2COC(CO)CO)c(=O)[nH]1,111% (inactive)
11,CCN(CC)CCCCCCCCOC(=O)c1cc(OC)c(OC)c(OC)c1,100% (inactive)
12,COc1cc2c(cc1OC)[C@@H](c1ccccc1)CN(C)CC2,102% (inactive)
13,O=C1N=c2cc(Cl)c(Cl)cc2=NC1=O,110% (inactive)
14,COc1cc2c(CCNC(C)=O)c[nH]c2cc1Cl,115% (inactive)
15,c1ccc(-c2ccccn2)nc1,75.1% (inactive)
16,Cc1cc(Cn2cnc3c2C[C@@H](C(=O)O)N(C(=O)C(c2ccccc2)c2ccccc2)C3)ccc1N,112% (inactive)
17,O=c1onc2n1-c1cc(Br)ccc1OC2,105% (inactive)
18,CCN(CC)C(=O)c1ccc(O)c(OC)c1,122% (inactive)
19,CN(CCOc1ccc(C[C@H](Nc2ccccc2C(=O)c2ccccc2)C(=O)O)cc1)c1ccccn1,117% (inactive)
20,COC(=O)C(C)(N)Cc1ccc(O)cc1 (stereo not given),114% (inactive)
